Source: PubChem BioAssay (National Center for Advancing Translational Sciences (NCATS))
In the library only some 7.5% were active in any assay of this set; here they are far more common.
Rab9 prom act = qHTS Assay for Rab9 Promoter Activators; Potency, µM (titrated, usually from 9.22 µM), for the others: top-dose activation, negative = inhibition, most hits filed as activators; AID 485297, 2010; Huh7 Rab9 promoter-luciferase reporter, luminescence, 24 h; 2.8% of 320,000 active; note: % of control where 0% means no effect; nearly all actives have a fitted effect of over 60% in size
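Rab9 promoter-driven luciferase in stably transfected Huh7 cells; 1500 cells/well rested 2 h, exposed to compound in DMSO for 24 h at 37 °C, 5% CO2. Luminescence read 10 min after adding luciferase reagent at ambient temperature.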
FLuc modulator = qHTS profiling assay for firefly luciferase inhibitor/activator using purifed enzyme and Km concentrations of substrates (counterscreen for miR-21 project); purified FLuc, Km substrates, luminescence inhibition; Potency, µM (series often up to 57.5 µM), without a hit: at the highest dose activity change, negative = inhibition, most hits filed as inhibitors; 6.9% of 360,000 active; AID 588342, 2011;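 note: plate controls were vehicle for no effect and reference inhibitor for full effect; nearly all actives have a fitted effect of over 55% in size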
Target sequence (P08659 whole entry, looked up): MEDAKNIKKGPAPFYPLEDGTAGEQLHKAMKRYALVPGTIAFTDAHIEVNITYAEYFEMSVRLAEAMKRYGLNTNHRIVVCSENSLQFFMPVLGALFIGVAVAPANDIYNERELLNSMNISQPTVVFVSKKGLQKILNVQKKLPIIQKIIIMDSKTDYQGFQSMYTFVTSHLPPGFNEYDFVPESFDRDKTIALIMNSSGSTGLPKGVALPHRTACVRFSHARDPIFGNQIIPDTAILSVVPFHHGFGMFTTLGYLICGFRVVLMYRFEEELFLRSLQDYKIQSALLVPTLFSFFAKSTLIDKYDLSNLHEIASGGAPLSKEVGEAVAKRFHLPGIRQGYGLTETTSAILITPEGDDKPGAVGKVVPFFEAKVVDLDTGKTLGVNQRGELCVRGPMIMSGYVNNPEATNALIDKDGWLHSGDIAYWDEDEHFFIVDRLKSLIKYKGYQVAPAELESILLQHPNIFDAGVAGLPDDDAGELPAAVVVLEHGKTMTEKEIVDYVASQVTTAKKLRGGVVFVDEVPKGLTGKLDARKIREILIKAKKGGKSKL
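Purified P. pyralis luciferase, 10 nM final, with Km-level 10 uM D-luciferin and 10 uM ATP in 50 mM Tris acetate pH 7.5, 10 mM Mg acetate, 0.01% Tween-20, 0.05% BSA; 6-point qHTS titration about 60 µM downward; luminescence read.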
KinaseGlo FLuc = Counterscreen for Luciferase (Kinase-Glo TM) Inhibition | Potency, µM (highest dose often 38.3 µM), for inactives: at the top dose activity change, negative = inhibition, most hits filed as inhibitors | Luciferin 4-monooxygenase (Photuris pensylvanica), Q27757 | Kinase-Glo luciferase, ATP luminescence, 8 min | 0.28% of 200,000 active; note: % is set by controls: 0 for no effect and ±100 for the full control effect; nearly all actives have a fitted effect of over 60% in size
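Luminescence was the read-out, taken after 8-minute incubation at ambient temperature. Luciferase turned over luciferin with 10 uM ATP in imidazole pH 7.2 buffer containing KCl, MgCl2, Tween 20 and BSA.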
SMN2 splice enh = qHTS Assay for Enhancers of SMN2 Splice Variant Expression | HEK293 SMN2-luciferase splicing reporter, luminescence, 30-36 h | Potency, µM (highest dose often 46.1 µM), without a hit: at the top dose activity change, positive = activation, actives largely listed as activators | 2.8% of 210,000 active | AID 1458, 2008; note: % of control where 0% means no effect; nearly all actives have a fitted effect of over 55% in size
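qHTS luciferase splicing reporter: luminescence rises when SMN2 exon 7 is included in transfected HEK293 cells. Compound exposure lasted 30-36 h at 37C, with 4.5 mM final sodium butyrate as control, followed by a ONE-Glo read.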
NPC1 prom act = qHTS Assay for NPC1 Promoter Activators | Huh7 NPC1 promoter luciferase reporter, 24 h | Potency, µM (doses to about 9.22 µM), for the others: at the top dose activation, hits mostly activators | 2.4% of 320,000 active | AID 485313, 2010; note: % of control where 0% means no effect; nearly all actives have a fitted effect of over 60% in size
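Compounds in DMSO were transferred onto Huh7 NPC1-luciferase reporter cells pre-incubated 2 h; after 24 h at 37 °C, Amplite reagent was dispensed and luminescence recorded 10 min later.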
ELG1 genotoxic = qHTS screen for small molecules that induce genotoxicity in human embryonic kidney (HEK293T) cells expressing luciferase-tagged ELG1; HEK293T ELG1-luciferase reporter, luminescence, 16 h; Potency, µM (top dose mostly 46 µM), inactives show at the top dose activity change, positive = activation, usual class: activators; 1.3% of 330,000 active; AID 504466, 2011; note: % of control where 0% means no effect; nearly all actives have a fitted effect of over 60% in size
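Screening used a luciferase reporter fused to human ELG1 in HEK293T cells. Luminescence was read on a CCD plate imager after 16 hr exposure and 30 min ONE-Glo incubation.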
* hit, by the source's call. Calls come from the whole dose curve; as a rule, active = well fitted curve in the direction sought with a large enough effect; inconclusive = small, poorly fitted or top-dose-only effect, or another doubt; inactive = no such curve, though single readings can be large; an effect the other way counts as inactive or inconclusive. Potency is the fitted concentration of half-maximal effect.

What do the screens show for `CC(C)(C)C(=O)Nc1cccc(-c2nc3ccccc3c(=O)o2)c1`?
Rab9 prom act: inconclusive; FLuc modulator: 15.1µM*; KinaseGlo FLuc: -1.2%; SMN2 splice enh: -2.7%; NPC1 prom act: inconclusive; ELG1 genotoxic: 10.7%

How did N#Cc1nc(-c2ccc(F)cc2)oc1NCCCn1ccnc1 do in these assays?
Rab9 prom act: 26.0%; FLuc modulator: -17.2%; KinaseGlo FLuc: -1.3%; SMN2 splice enh: 26.7%; NPC1 prom act: 12.6%; ELG1 genotoxic: 7.3%

How did COC(=O)Cc1ccc(OC(=O)c2cccc(S(=O)(=O)N3CCN(C)CC3)c2)cc1 do in these assays?
Rab9 prom act: -6.2%; FLuc modulator: -1.6%; NPC1 prom act: -2.3%; ELG1 genotoxic: 7.2%

How did c1ccc(-n2nnc3c(N4CCOCC4)ncnc32)cc1 do in these assays?
Rab9 prom act: 0.316µM*; FLuc modulator: 1.51µM*; KinaseGlo FLuc: inconclusive; SMN2 splice enh: 11.6%; NPC1 prom act: 0.316µM*; ELG1 genotoxic: inconclusive

How did C=C(CO)C1Cc2c(ccc3c2OC2COc4cc(OC)c(OC)cc4C2C3=O)O1 (centres undefined) do in these assays?
KinaseGlo FLuc: 1.7%

Results for CC1CCN(c2ccc(C(=O)NCCc3ccccc3)cn2)CC1 ?
Rab9 prom act: inconclusive; FLuc modulator: 23.9µM*; KinaseGlo FLuc: -2.4%; SMN2 splice enh: inconclusive; NPC1 prom act: inconclusive; ELG1 genotoxic: 15.4%

Results for COc1ccc(NC(=O)C(=O)NCCC2CCCCN2S(=O)(=O)c2cccs2)cc1 (centres undefined) ?
Rab9 prom act: -15.1%; FLuc modulator: -14.5%; NPC1 prom act: -27.3%; ELG1 genotoxic: -4.8%

How did Cc1ccc(S(=O)(=O)/N=C(/c2ccc(F)cc2)N2CCCCC2)cc1 do in these assays?
Rab9 prom act: 1.8%; FLuc modulator: 5.0%; KinaseGlo FLuc: 2.8%; SMN2 splice enh: 9.0%; NPC1 prom act: 3.8%; ELG1 genotoxic: 2.0%

What do the screens show for `COc1cc(Nc2nc(-c3ccccc3)c3cc(C)ccc3n2)cc(OC)c1OC`?
Rab9 prom act: 1.8%; FLuc modulator: 16.9µM*; KinaseGlo FLuc: -2.5%; SMN2 splice enh: 15.1%; NPC1 prom act: -3.8%; ELG1 genotoxic: -2.0%

How did O=C1C2C3C=CC(C3)C2C(=O)N1c1ccncc1 (centres undefined) do in these assays?
Rab9 prom act: -2.4%; FLuc modulator: 2.5%; KinaseGlo FLuc: -2.9%; SMN2 splice enh: -6.9%; NPC1 prom act: 2.8%; ELG1 genotoxic: 0.3%

What do the screens show for `COc1ccccc1N=Nc1c(C)[nH]n(-c2ccccc2)c1=O`?
Rab9 prom act: inconclusive; FLuc modulator: 10.7µM*; NPC1 prom act: inconclusive; ELG1 genotoxic: -3.4%

What do the screens show for `CC(C)(C)NC(=S)NCCc1ccccc1`?
Rab9 prom act: 1.78µM*; FLuc modulator: 10.7µM*; NPC1 prom act: 3.16µM*; ELG1 genotoxic: inconclusive

How did Cc1cccc(Cn2cc3c(=O)n(CC(=O)Nc4ccc(C)c(F)c4)nc-3c3cc(F)ccc32)c1 do in these assays?
FLuc modulator: -14.2%

How did Cc1ccc(O)c(NC(=O)c2cc(-c3ccccc3O)no2)c1 do in these assays?
FLuc modulator: 6.4%

What do the screens show for `O=c1cc(-c2ccsc2)oc2cc(-c3ccc4c(c3)OCO4)ccc12`?
ELG1 genotoxic: 1.3%

Results for COc1cc(/C=N/NC(=O)CSc2ccccn2)ccc1O ?
Rab9 prom act: 15.5%; FLuc modulator: inconclusive; NPC1 prom act: -5.1%; ELG1 genotoxic: 3.1%
